# Activity calls are given as the source filed them. The calls were made as follows: active = hit-call score of the fitted dose curve at least 0.9, where 1 is the maximum; inactive = score below 0.9.
# Read-out: MicroRNA 122 (MIR122), gene 406906
# Experiment: LTEA_HepaRG_MIR122: Life Technologies and Expression Analysis (LTEA) Assay for MicroRNA 122 (MIR122) using HepaRG (AID 2283516)
# Conditions: mRNA level, 48 h; actives raise or lower the signal
# Method: LTEA_HepaRG is a cell based, multiplexed-readout assay that uses HepaRG, a human liver cell line, with measurements taken at 48 hours after chemical dosing on a 96-well plate.LTEA_HepaRG_MIR122 is one of 102 assay component(s) measured in the LTEA HepaRG cell culture assay. It is a marker of MicroRNA.Data from the assay component LTEA_HepaRG_MIR122 was analyzed into 1 endpoint. This assay endpoint, LTEA_HepaRG_MIR122, was analyzed with bidirectional fitting relative to DMSO as the negative control and baseline of activity. Using a type of inducible reporter, measures of mRNA induction for gain or loss-of-signal activity can be used to understand regulation of transcription factor activity. To generalize the intended target to other relatable targets, this assay endpoint is annotated to the microrna intended target family, where the subfamily is post-transcriptional regulation.
# A total of 1060 chemcials from the ToxCast library were tested in eight-point concentration-response experiments. Cell culture and cytotoxicity assays were conducted at Thermo Fisher Scientific's Custom Services facility (Madison, WI). A single lot of human HepaRG cells (Thermo Fisher Scientific, Frederick, MD) was used for the cell culture experiments. 96-well format collagen type I coated plates of human HepaRG cells were prepared using established methods. Briefly, cryopreserved HepaRG cells were thawed, plated at a density of approximately 100,000 cells/well in HepaRG Thaw, Plate, and General Purpose media (HPRG770, Thermo Fisher Scientific), and incubated for 48 hours. 0.5% DMSO was selected as vehicle control to balance the requisite need of DMSO in HepaRG cultures to maintain differentiation (for example, baseline metabolism, proportions of hepatocytes vs. cholangiocytes), while enabling further hepatic receptor pathway activation (for example, PXR and CAR) in response to chemical exposure. 48 hours after plating, the culture medium was replaced with HepaRG Serum-Free Incudtion Media. Cells were exposed to each test chemical in duplicate and maintained in CO2 incubators for another 48 hours. Chemical plates were thawed to room temperature and 200x concentrations of treatment groups were prepared. 8-point conentration-reponse curves were made with the highest exposure at 100 uM, followed by half-log dilutions, all in 0.5% DMSO. Each test plate contained variouse controls, induction positive controls (1mM phenobarbital), cytotoxicity positive controls ([…] aflatoxin B1), vehicle controls (0.5% DMSO), and total lysis controls (0.5% DMSO). Cell morphology images were taken using an Essen IncuCyte FLR automated microscope, with six 96-well plates imaged in about 24 minutes. Images were captured and exported and JPEG files. Spent culture media was transfered to black-well plates for the LDH assay, and remaining media was sorted at -80 C for later use. Cells were treated with RLT buffer and frozen until shipped for gene expression analysis. Total RNA was isolated from the cell suspension in 75 uL of Buffer RLT (Qiagen, Germantown, MD 20874) by Quintiles/Expression Analysis (Durham, NC) using a custom isolation procedure. Total RNA from each plate well was transferred to a preamplification plate. Fluidigm's 96.96 Dynamic ArrayTM (Fluidigm, Amsterdam, the Netherlands) technology was used for gene expression analyses by quantitative reverse transcription polymerase chain reaction (qRT-PCR, performed by Quintiles/Expression Analysis, Durham, NC)89. Standard TaqManTM Assays (Applied Biosystems/ThermoFisher Scientific, Foster City, CA) were used to assess the expression of 93 genes selected based on their selectivity and sensitivity to important hepatic receptors known to be modulated by environmental chemicals; importance in human hepatocyte functionality; and hepatotoxicity. […]
SMILES,outcome,AC50
CCCCCCCCCCCCN1CCCC1=O,inactive,
CCCOC(=O)c1ccc(O)cc1,inactive,
CC(C)(C)c1cccc(C(C)(C)C)c1O,inactive,
ClC1=C(Cl)C(Cl)(Cl)C(Cl)=C1Cl,inactive,
CN(C)C=O,inactive,
CCCCCCC(=O)O,inactive,
OCCC(F)(F)C(F)(F)C(F)(F)C(F)(F)C(F)(F)C(F)(F)F,inactive,
CCCCC(CC)COC(=O)CCCCC(=O)OCC(CC)CCCC (stereo not given),inactive,
CCCCCCCC(=O)O,inactive,
CC(C)CCCCCCOC(=O)CCCCC(=O)OCCCCCCC(C)C,inactive,
CCOC(=O)CC(O)(CC(=O)OCC)C(=O)OCC,inactive,
NC(=O)N1C(=O)C(C(=O)c2cc(Cl)cs2)c2cc(F)c(Cl)cc21 (stereo not given),,26.4 µM (active)
CCC(=C(c1ccc(O)cc1)c1ccc(OCCN(C)C)cc1)c1ccccc1,,88.8 µM (active)
OC1CCC(C2CCCCC2)CC1 (stereo not given),inactive,
CCCCCCCCCCCCCCCS(=O)(=O)Oc1ccccc1,inactive,
CCCCCCCCCCCCc1ccccc1S(=O)(=O)O,,80.6 µM (active)
CC(C)(C)c1cc(C(C)(C)C)c(O)c(C(C)(C)C)c1,inactive,
CCCCOCCO,inactive,
CC[C@H](C)[C@@H](C(=O)O)n1sc2ccccc2c1=O,inactive,
OCCC(F)(F)C(F)(F)C(F)(F)C(F)(F)C(F)(F)C(F)(F)C(F)(F)C(F)(F)F,inactive,

SMILES,outcome,AC50
Cc1oc(-c2ccccc2)nc1CCOc1ccc(C[C@H](Nc2ccccc2C(=O)c2ccccc2)C(=O)O)cc1,inactive,
CCCCC(CC)COC(=O)CCCCC(=O)OCc1ccccc1 (stereo not given),inactive,
O=[N+]([O-])c1ccc(O)cc1,inactive,
N#C[C@@H]1CC(F)(F)CN1C(=O)CNC1CC2CCC(C1)N2c1ncccn1 (stereo not given in full),inactive,
CN1CCC[C@H]1c1cccnc1,inactive,
NC(=O)N(O)[C@@H]1C=C[C@H](Oc2cccc(Oc3ccc(F)cc3)c2)C1,,68 µM (active)
c1ccc2cc3c(ccc4ccccc43)cc2c1,,15 µM (active)
COC(=O)CCCCC(=O)OC,inactive,
O=c1c(-c2ccc(O)cc2)coc2cc(O)ccc12,inactive,
CCCCCCCCOC(=O)CCCCCCCCC(=O)OCCCCCCCC,inactive,
OC1CCCCC1,inactive,
O=C(O)Cc1cc(I)c(Oc2cc(I)c(O)c(I)c2)c(I)c1,,58.6 µM (active)
c1ccc2c(c1)ccc1ccccc12,inactive,
COCC(C)OCC(C)O (stereo not given),inactive,
C[C@@H]1C[C@H]2[C@@H]3CCC4=CC(=O)C=C[C@]4(C)[C@@]3(F)[C@@H](O)C[C@]2(C)[C@@]1(O)C(=O)COP(=O)(O)O,inactive,
CCCOc1sc(C(=O)N2CCC(c3cc(CN)ccc3F)CC2)c(C)c1Br,inactive,
CCc1ccc(CCOc2ccc(CC3SC(=O)NC3=O)cc2)nc1 (stereo not given),,72.7 µM (active)
O=C(O)c1ccccc1C(c1ccc(O)cc1)c1ccc(O)cc1,inactive,
CC(O)CO (stereo not given),inactive,
CC#C[C@]1(O)CC[C@H]2[C@@H]3CCC4=CC(=O)CCC4=C3[C@@H](c3ccc(N(C)C)cc3)C[C@@]21C,,50 µM (active)

# Reference: PubChem BioAssay (EPA / NIEHS)
